Hits are enriched below; roughly 17% of the tested compounds scored in any of these assays.
ClpP mod: qHTS Assay for Activators of ClpP | ATP-dependent Clp protease proteolytic subunit (Bacillus subtilis (strain 168)), P80244 | purified B. subtilis ClpP, FRET peptide cleavage, 20 min | Potency, µM (top dose mostly 57.5 µM), for the others: top-dose activity change, negative = active | hit rate 1.9% among 340,000; active means well fitted falling curve with a large enough effect; inconclusive means small, poorly fitted or top-dose-only effect; inactive means no such curve, though single readings can be large or run the other way; further: the source files actives as falling curves though it sought activators and does not explain the sign; nearly all actives have a fitted effect of over 65% in size
Target sequence (P80244 whole entry, looked up): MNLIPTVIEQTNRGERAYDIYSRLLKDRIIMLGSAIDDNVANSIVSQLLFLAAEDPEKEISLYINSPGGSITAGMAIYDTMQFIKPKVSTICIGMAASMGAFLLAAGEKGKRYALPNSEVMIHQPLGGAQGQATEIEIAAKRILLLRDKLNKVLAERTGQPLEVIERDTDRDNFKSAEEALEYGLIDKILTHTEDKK
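Purified B. subtilis ClpP, 10 microg/mL final in Tris/HCl pH8 with KCl, BSA, glycerol and Tween-20, cleaved an Abz/nitrotyrosine-quenched decapeptide. Fluorescence (ex 320, em 430) was read at 0 and 20 min at room temperature. Delta was normalized to 5.8 microM ADEP and DMSO/no-enzyme controls.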
TDP1 cell noCPT: qHTS for Inhibitors of human tyrosyl-DNA phosphodiesterase 1 (TDP1): qHTS in cells in absence of CPT; DT40 Tdp1-/- hTDP1 cells, no CPT, ATP luminescence, 48 h; hit rate 15% among 420,000; AID 686978, 2013; Potency, µM (highest dose often 46.2 µM), without a hit: at the top dose activity change, negative = growth inhibition, actives largely listed as inhibitors; further: on the % scale 0 is the no-effect control and ±100 the full control effect; nearly all actives have a fitted effect of over 55% in size
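Stably hTDP1-transfected Tdp1-null chicken DT40 cells were treated with library compounds minus camptothecin and grown for at least 48 hr at 37 °C, after which cellular ATP was quantified by luminescence.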
DT40 TDP1 CPT: growth inhibition of DT40 Tdp1-/-;hTDP1 cells with camptothecin (screen for TDP1 inhibitors). chicken DT40 Tdp1-/-;hTDP1 cells + 20 nM CPT, ATP luminescence, 48 h. Potency, µM (series often up to 46.2 µM), for the others: at the top dose activity change, negative = growth inhibition, usual class: inhibitors. hit rate 12% among 420,000. AID 686979; further: on the % scale 0 is the no-effect control and ±100 the full control effect; nearly all actives have a fitted effect of over 55% in size
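Chicken DT40 Tdp1-/- cells stably complemented with human TDP1 were seeded at 400 cells/well in medium containing 20 nM camptothecin, exposed to pin-transferred compounds, and grown at 37 °C for at least 48 hr. Viability was read as ATP luminescence.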
TDP1 inh: blocks human tyrosyl-DNA phosphodiesterase 1; Q9NUW8; recombinant TDP1, AlphaScreen DNA substrate cleavage; Potency, µM (highest dose often 130 µM), without a hit: top-dose activity change, negative = inhibition, hits mostly inhibitors; hit rate 0.28% among 350,000; further: on the % scale 0 is the no-effect control and ±100 the full control effect; nearly all actives have a fitted effect of over 40% in size
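Tdp1 1 nM final; 15 min RT w/ cpd; substrate 15 nM, 5 min; beads 10 ug/ml, 10 min; AlphaScreen read. Neg ctrl: no enzyme.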
Starred values were filed as active, the others as inactive; u = inconclusive; x = no result shown; ! = repeats disagree; [ ] = dose if it differs, or a comment. Unless noted, the call rests on the fitted dose curve; in most records, active means well fitted curve in the direction sought with a large enough effect; inconclusive means small, poorly fitted or top-dose-only effect, or another doubt; inactive means no such curve, though single readings can be large; an effect the other way counts as inactive or inconclusive. Potency means the concentration at half of the fitted maximal effect.

SMILES	ClpP mod	TDP1 cell noCPT	DT40 TDP1 CPT	TDP1 inh
CC1(C(=O)NS(=O)(=O)C2CC2)CCCN(C(=O)c2ccco2)C1 (centres undefined)	1%	12µM*	u	x
COc1cc(OC)c(NC(=O)c2c(C)oc3nc(C)nc(N4CCOCC4)c23)cc1Cl	0%	-15%	-4%	-2%
CCN(CC)CCNC(=O)C(=O)NCC(c1cccnc1)N1CCN(c2ccc(F)cc2)CC1 (centres undefined)	-1%	u	-8%	0%
Cc1ccc(NC(=O)CNc2ccccc2N2CCCC2=O)cc1S(=O)(=O)N1CCCCC1	-3%	15µM*	16µM*	3%
CCCN1CCN(c2ncc3c(n2)CCN(Cc2ccc(OC)c(OC)c2OC)C3)CC1	-3%	18µM*	u	9%
COc1ccc(CNc2nc3c(-c4cccc(F)c4)nnn3c3ccccc23)cc1	4%	u	u	6%
COc1ccc(Cl)cc1NC(=O)CN1C(=O)COc2ccc(S(=O)(=O)NC3CCCC3)cc21	2%	-13%	7%	6%
CC(C)Oc1ccc(CNC(=O)CCCN2C(=O)C(c3ccccc3)Oc3cccnc32)cc1 (centres undefined)	-2%	12%	-23%	2%
COc1ccc(NC(=O)c2cc3c([nH]c4ccccc43)c(C)n2)cc1	x	-22%	-3%	6%
N#Cc1ccccc1COc1cccc2c1CCCC2O (centres undefined)	x	15µM*	u	x
CN(C)CCCN(C(=O)c1ccc2c(c1)CCCC2)c1nc2cc3c(cc2s1)OCO3	-3%	u	u	9%
Cc1onc(-c2ccccc2)c1C(=O)NC1CC1	x	-9%	7%	-4%
Nc1ccccc1C(=O)/C=C/c1ccccc1	x	x	x	7%
COc1ccccc1OCc1nc(C#N)c(N2CC(C)CC(C)C2)o1 (centres undefined)	1%	u	29µM*	9%
Cc1coc2cc3oc(=O)c(CC(=O)NCc4ccccc4)c(C)c3cc12	-27%	5.2µM*	5.8µM*	-2%
CCN(CC)c1ccc2c(Cl)cc(=O)oc2c1	-6%	-29%	23µM*	x
Cc1ccc(-c2nn(CC(=O)NC3CCCC3)c3c2cnc2ccccc23)cc1	-19%	-10%	-29%	5%
COc1cc([N+](=O)[O-])cc(/C=N/NC(=O)CC#N)c1O	x	x	x	-8%
Nc1ccn([C@@H]2O[C@H](C(=O)N3CCCN(Cc4cccs4)CC3)[C@@H](O)[C@H]2O)c(=O)n1	-1%	0%	18%	x
CCOC(=O)c1c(CCl)nc2ccccc2c1C	-9%	u	u	6%
NC(=O)[C@H]1CC2(CC(c3cccc(NC(=O)COc4ccc(Cl)cc4)c3)=NO2)CN1C(=O)c1ccc(Cl)cc1 (some centres undefined)	-4%	u	18µM*	-1%
COc1ccccc1CCc1nc2ccccc2n1C1CCN(C(=O)c2cc(C)nn2C)CC1	x	5%	1%[9.04 µM]	x
CSc1ncc(Cl)c(C(=O)N(Cc2ccc(C)cc2)C2CCS(=O)(=O)C2)n1 (centres undefined)	0%	u	u	5%
CN(CC1CCCN(CCc2ccc(Cl)cc2)C1)C(=O)C(=O)c1ccco1 (centres undefined)	1%	-14%	-11%	2%
CC(=O)c1nn(-c2cccc(Br)c2)cc1C(=O)c1ccc(C)cc1	0%	-1%	u	-3%
SMILES	ClpP mod	TDP1 cell noCPT	DT40 TDP1 CPT	TDP1 inh
Cc1cc(C)c2sc(N3CCN(C(=O)C4CC4)CC3)nc2c1	2%	18µM*	29µM*	-3%
CCN1CCc2c(sc(-n3cccc3)c2C(C)NC(=O)Nc2ccccc2C)C1 (centres undefined)	-13%	23µM*	u	7%
CCN1C(=O)[C@H]2[C@@H](c3ccc(OC)cc3)N3C(=O)CN(CCOC)C(=O)[C@@]3(Cc3ccccc3)[C@H]2C1=O	-1%	-8%	-12%	x
Cc1ccc(C(=O)Nc2nnc(S(=O)(=O)N3CCC(C)CC3)s2)cc1	-3%	4%	-7%	4%
COc1cccc(N2CCN(C(=O)c3ccc4c(Cl)c5c(nc4c3)CCCC5)CC2)c1	-2%	21µM*	21µM*	8%
Cc1ccc(S(=O)(=O)N2CCN=C2SCc2ccc(Cl)c(Cl)c2)cc1	-3%	-29%	-5%	-10%
CN(Cc1ccccc1)C(=O)c1cccc(NC(=O)Cc2cccc(NC(=O)C3CCN(C(=O)C4CCC4)CC3)c2)c1	2%	u	u	x
CCN(CC)CC(C)(C)C(=O)/C=C/c1ccc(/C=C/C(=O)C(C)(C)CN(CC)CC)cc1	-1%	0.41µM*	0.52µM*	x
Cc1ccc(CNC(=O)C2CCCN(c3nnc(-n4c(C)ccc4C)s3)C2)cc1 (centres undefined)	8%	18µM*	u	5%
S=C(c1ccc2c(c1)OCO2)N1CCN(c2cccc(Cl)c2)CC1	x	4.1µM*	3.7µM*	x
Cc1ccc(C(=O)OCCN2CCN(c3ncc(C(F)(F)F)cc3Cl)CC2)cc1	14µM*	u	-27%	6%
COc1ccc(NC(=O)COc2ccccc2C)cc1S(=O)(=O)N1CCCCC1	-2%	8.2µM*	u	-17%
COc1ccc(NC(=O)N2CCc3nc(COc4ccccc4)c4c(c3C2)CO[C@@H](C)C4)cc1	x	x	x	5%[12.3 µM]
c1ccc2c(c1)CCN(c1nc3ccccc3n3cnnc13)C2	u	u	23µM*	5%
COCCCN1C(=O)c2ccc(C(=O)NCCc3ccccc3)cc2C1=O	-1%	-1%	3%	x
COc1ccc(/C(C)=N/NC(=O)c2ccncc2)cc1[N+](=O)[O-]	1%	-4%	2%	x
COc1ccc(CNC(=O)c2ccccc2NC(=O)C2=C(C)OCCS2)cc1	1%	u	u	x
Cc1cccc(C)c1OCC(=O)NCC1COc2ccccc2O1 (centres undefined)	-1%	u	-4%	-7%
COc1cc(CCC(=O)Nc2ncc(C)s2)cc(OC)c1OC	x	-15%	4%	-9%
CN(CC(=O)Nc1ccc(OC(F)(F)F)cc1)C(=O)/C=C/c1cc2c(cc1[N+](=O)[O-])OCO2	-4%	-2%	-21%	1%
CCc1cccc(NC(c2ccccc2)c2nnc(-c3ccccc3F)o2)c1 (centres undefined)	-1%	21µM*	u	-5%
COC(=O)C1(Cc2cc(-c3cccnc3)no2)CCN(C(=O)OC(C)(C)C)CC1	3%	u	u	x
S=C1SCN(Cc2cccnc2)CN1Cc1cccnc1	x	0.82µM*	0.82µM*	-8%
COc1ccc(-c2csc(N3N=C(C)C(C)C3=O)n2)cc1 (centres undefined)	x	u	u	6%
CCn1nc(-c2ccc(C)cc2)nc2c(=O)n(C)c(=O)nc1-2	-3%	2.2µM*	1.6µM*	0%
CCc1ccccc1Nc1nn2c(=O)c3ccc(C(=O)NC4CCCCC4)cc3nc2s1	-2%	13µM*	10µM*	3%
CCCCN(CC)C(=O)CSc1nc2n[nH]c(C)c2c(=N)n1-c1ccc(CC)cc1	u	5.2µM*	10µM*	1%
O=C(CCCCCn1c(=S)[nH]c2ccc(N3CCOCC3)cc2c1=O)NC1CCN(Cc2ccccc2)CC1	0%	23µM*	16µM*	6%
